Measured values published in PubChem BioAssay AID1212 (NMMLSC, 2008).
Calls of active or inactive are those of the source.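 Rule for the calls: active = blocks over 60% of fluorescent estradiol binding at 10 µM; inactive = the rest.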

These compounds were tested against G-protein coupled estrogen receptor 1 (Homo sapiens) (UniProt Q99527) (assay: displacement of E2-Alexa633 from GPER – cell-based, Cos7 GPR30-GFP, flow cytometry, 10 µM, primary screen (AID 1212)). Settings: fluorescent estrogen competition, at 10 µM; hits give high values.
With `CCOc1cc2c(c([N+](=O)[O-])c1)NC(c1ccc(Br)cc1)C1CC=CC21` (stereo not given) the inhibition was 23% (inactive). For `CC(C)CN(Cc1c(O)ccc2c3c(c(=O)oc12)CCC3)CC(C)C`, the inhibition was 3% (inactive). With `COC(=O)c1ccc2c(c1)C1C=CCC1C(c1cccc([N+](=O)[O-])c1)N2` (stereo not given) the inhibition was 16% (inactive). For `Cc1ccc(-n2cc3c(c(C#N)c2=N)CC(C)(C)CC3=O)cc1`, the outcome was “inactive”. In the case of `COc1ccc(-n2cc3c(c(C#N)c2=N)CC(C)(C)CC3=O)cc1`, the outcome is reported as “inactive”. With `CCc1cc2c3c(c(=O)oc2cc1OCC(=O)OC)CCCC3` the outcome was “inactive”. For `CC1CCCC(C)N1Cc1c(O)ccc2c3c(c(=O)oc12)CCC3` (stereo not given), the inhibition was 23% (inactive). For `O=C(O)c1ccc([N+](=O)[O-])c2c1NC(c1ccccc1)C1CC=CC21` (stereo not given), the inhibition was 100% (active). For `COc1cc([N+](=O)[O-])cc2c1N[C@@H](c1ccc(C(=O)O)cc1)[C@H]1CC=C[C@@H]21`, the inhibition was 91% (active). For `CCCc1c(C(=O)OCC)[nH]c2c1C(=O)CC(c1ccccc1)C2` (stereo not given), the outcome was “inactive”.
